# Compound activity as filed in PubChem BioAssay.
# In the library only some 9.2% were active in any assay of this set; here they are far more common.
# UCHL1 block = blocks human UCHL1 ubiquitin-rhodamine cleavage; inhibition, % at 20 µM; P09936; purified UCHL1, Ub-rhodamine cleavage fluorescence; actives 0.2% (n = 47,000)
# USP17 inh = human USP17-like deubiquitinase inhibition. A8MUK1. purified USP17, Ub-rhodamine cleavage fluorescence, 3 h. inhibition, % at 50 µM. actives 6.5% (n = 47,000). AID 1645855
# USP10 inh = blocks human USP10 ubiquitin-rhodamine cleavage; purified USP10, Ub-rhodamine fluorescence, 60 min; Q14694; inhibition, % at 20 µM; actives 1.1% (n = 47,000)
# OTUD3 inh = inhibitors of human OTUD3 deubiquitinase. actives 0.7% (n = 47,000). Q5T2D3. inhibition, % at 25 µM. purified OTUD3, Ub-rhodamine fluorescence, 2 h
# USP7 block = inhibitors of human USP7 deubiquitinase | Q93009 | purified USP7, Ub-rhodamine cleavage fluorescence | inhibition, % at 20 µM | actives 0.3% (n = 47,000) | AID 1645854
# USP8 inh = inhibitors of human USP8 deubiquitinase. actives 4.2% (n = 47,000). P40818. inhibition, % at 20 µM. purified USP8, Ub-rhodamine cleavage fluorescence, 30 min. AID 1645853
# * hit, by the source's call; . = not tested or not shown. Cut-off read from the data, not from the text of the source: active = inhibition above about 30%; inactive = the rest.
SMILES,UCHL1 block,USP17 inh,USP10 inh,OTUD3 inh,USP7 block,USP8 inh
COC(=O)c1ccc2c(=O)n(CCCCCC(=O)NCCc3ccccc3Cl)c(=O)[nH]c2c1,0.0,0.1,52.7*,-2.2,14.5,42.6*
CCOc1ccc2c(c1)c(=O)c(C(=O)c1ccccc1)cn2CC(=O)Nc1ccc(Cl)cc1,6.0,-24.5,46.6*,-7.9,29.9,93.2*
Cc1ccc(NCc2cc3c(-c4ccc(F)cc4)nn(-c4ccccc4)c3[nH]c2=O)cc1C,1.1,6.5,6.1,-1.4,17.1,77.2*
Cc1ccc(NC(=O)Cc2nnc3ccc(-c4nc(C)no4)cn23)cc1,2.2,0.2,-0.5,4.1,.,-0.5
Cc1nc(NC(=O)c2nnn(-c3ccc(C(F)(F)F)cc3)n2)sc1C,-1.6,4.2,4.0,-2.3,-6.0,-12.2
CCC1=C(c2ccc(C)cc2)S(=O)(=O)NC1=NCC(=O)NCc1cccc(C)c1,-0.5,43.7*,6.7,14.1,4.4,-0.4
O=C(NC(Cc1ccccc1)c1nc2ccccc2[nH]1)c1ccc2ccccc2n1 (configuration not stated),2.9,.,1.5,6.4,8.6,11.6
Cc1ccc(CNC(=O)C2CC(=O)N(c3ccc(OCC(=O)Nc4ccc(C)cc4C)cc3)C2)cc1 (configuration not stated),-4.6,0.3,11.1,13.5,8.2,11.3
O=C(Oc1ccc(-c2cnc3ccccc3n2)cc1)c1ccc(F)cc1,0.7,65.5*,1.3,-0.4,4.5,0.9
O=C1CC(c2nc3ccccc3n2CCOc2ccc(Cl)cc2)CN1c1ccccc1 (configuration not stated),7.5,66.3*,9.1,14.7,10.7,86.7*
CC(=O)N1[C@@H]2CN(C(=O)c3sc4ncn(C)c(=O)c4c3C)[C@@H]3CCCC[C@H]1[C@]3(C)C2,3.3,0.1,1.2,3.0,6.8,-11.0
CC1=C(C(=O)N2CCCCC2)C(c2cccc(Cl)c2)n2ncnc2N1 (configuration not stated),0.0,2.0,0.7,5.5,1.7,9.7
Cn1c(=O)c(N2CCN(S(=O)(=O)c3ccc(Cl)cc3)CC2)nc2ccncc21,-2.4,-1.9,-4.3,-0.4,1.1,1.0
COc1ccccc1-c1nc2ccccc2n1C1CCN(C(=O)NCCN)CC1,3.1,-3.7,0.8,11.8,8.2,-33.4
O=C(CC1CC1)N1CCCN(Cc2noc(-c3ccccc3)n2)CC1,0.0,-5.9,-7.8,-1.2,-2.0,-3.3
O=C1Nc2ccccc2C2(CCN(S(=O)(=O)c3ccccn3)CC2)O1,-3.1,2.2,-2.5,-4.5,-2.2,8.4
Cc1ccc(NC(=O)Cn2c(=O)n(CC(=O)NCCc3ccccc3)c(=O)c3sccc32)cc1C,-0.3,23.1,40.3*,1.0,18.6,50.4*
CN1CCN(C(=O)CN2CCC3(CCC2=O)NC(=O)c2ccccc2N3)CC1 (configuration not stated),1.1,18.1,0.6,7.2,5.7,13.1
COc1ccc(NC(=O)Cn2c(=O)n(CCC(=O)NCc3ccccc3)c(=O)c3sccc32)cc1Cl,3.9,47.4*,49.2*,5.1,20.3,19.1
Cc1cc(N)n(-c2nc3ccccc3n2Cc2c(F)cccc2Cl)n1,6.3,8.8,5.8,6.6,-16.4,0.4
COc1ccc(CC(=O)Nc2cnc3ccc(C(=O)NCc4ccncc4)cn3c2=O)cc1,0.0,30.5*,-6.2,5.4,1.0,-11.5
Cc1ccc(S(=O)(=O)N2CCN(C(=O)N3CCOCC3)C2)cc1,-5.1,-0.1,0.2,-8.7,-1.2,-4.1
CCS(=O)(=O)N1Cc2ccccc2CC1C(=O)Nc1nc2ccccc2s1 (configuration not stated),10.0,25.9,14.0,-20.5,20.0,32.3*
COCCCNC(=O)c1ccc(Cn2c(=O)c3ccccc3n(CC(=O)Nc3ccc(OC)cc3)c2=O)cc1,6.6,66.5*,6.3,-0.1,2.1,6.5
O=C(Cn1cc(-c2nnco2)c2ccccc21)NC1CCCCCC1,-1.8,38.3*,1.9,2.0,-0.6,0.0
O=C(Cn1c(=O)n(Cc2ccccc2)c(=O)c2cc(Cl)ccc21)NCc1ccco1,-1.7,-10.4,21.9,-1.7,-2.6,6.4
CC(=O)Nc1ccc(-n2cnc(C(=O)NC3CCCC3)c2)nc1,0.0,-7.1,-0.2,1.9,-0.5,-8.6
CO[C@H]1/C=C/OC2(C)Oc3c(C)c(O)c4c(c3C2=O)C2(C=C(NC(=O)/C(C)=C\C=C\[C@H](C)[C@H](O)[C@@H](C)[C@@H](O)[C@@H](C)[C@H](OC(C)=O)C1C)C4=O)OCC(=O)O2 (some centres not stated),-1.3,60.2*,-10.0,6.0,3.2,-36.0
